# Inconclusive results are not listed. A number with no mark means an inactive call. Activity calls are given as the source filed them. Unless noted, the call rests on the fitted dose curve; in most records, active means well fitted curve in the direction sought with a large enough effect; inconclusive means small, poorly fitted or top-dose-only effect, or another doubt; inactive means no such curve, though single readings can be large; an effect the other way counts as inactive or inconclusive.
# What was measured:
# [1] = HEK-293 Cancer Cell Toxicity qHTS against the NCATS CANVASS Library (AID 1347355)
# Procedure, shortened: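 Luminescent ATP read-out (CellTiter-Glo, 15min at room temperature) measures survival after cells face an 11-point compound series for 72 hours at 37 degrees C/5% CO2.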
# [2] = KB-8-5-11 Cancer Cell Toxicity qHTS against the NCATS CANVASS Library (AID 1347364)
# Procedure, shortened: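 Plate 500 KB-8-5-11 cells per well in DMEM + 10% FBS, add compounds by pin transfer, incubate 72 hr at 37C. Add CellTiter-Glo, wait 10 minutes at room temperature, read luminescence.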
# [3] = KB-3-1 Cancer Cell Toxicity qHTS against the NCATS CANVASS Library (AID 1347366)
# Procedure, shortened: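 CellTiter-Glo luminescence measured viability after 72 h at 37C. KB-3-1 cells were seeded at 500 per well in DMEM/10% FBS.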
# [4] = biological target: Nuclear receptor subfamily 1 group I member 3 (Homo sapiens) (UniProt Q14994); test: qHTS for Constitutive Androstane Receptor (CAR) Antagonist screened against the NCATS CANVASS Library (AID 1347372)
# Chain of Nuclear receptor subfamily 1 group I member 3 (Homo sapiens) (Q14994 whole entry, looked up): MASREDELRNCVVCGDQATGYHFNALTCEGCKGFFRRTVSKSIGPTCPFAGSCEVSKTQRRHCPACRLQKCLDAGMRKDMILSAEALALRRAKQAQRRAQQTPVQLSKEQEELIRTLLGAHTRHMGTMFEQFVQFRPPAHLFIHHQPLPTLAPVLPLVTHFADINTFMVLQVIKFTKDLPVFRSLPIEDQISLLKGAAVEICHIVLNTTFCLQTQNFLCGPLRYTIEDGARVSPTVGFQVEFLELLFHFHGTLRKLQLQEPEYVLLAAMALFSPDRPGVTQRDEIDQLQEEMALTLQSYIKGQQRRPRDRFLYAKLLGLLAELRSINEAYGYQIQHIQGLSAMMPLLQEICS
# Procedure, shortened: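 HepG2 cells stably carrying hCAR and CYP2B6-2.2kb luciferase reporter, 2500 cells/well, compound with 50 nM CITCO agonist for 24hr at 37C. ONE-Glo luminescence measured CAR activity; CellTiter-Fluor read viability.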
# [5] = qHTS for Hypoxia signaling pathway (HIF-1) antagonists against the NCATS CANVASS Library (AID 1347374)
# Procedure, shortened: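 HRE-bla ME-180 cells in medium with 0.5% dialyzed FBS received compounds (11-point series) plus CoCl2 (60 uM addition stock) for 17 hrs at 37C. Beta-lactamase activity read with CCF4 (405 nm ex, 460/530 nm em); CellTiter-Glo viability measured in same wells.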
# [6] = qHTS for Hypoxia signaling pathway (HIF-1) agonists against the NCATS CANVASS Library (AID 1347375)
# Procedure, shortened: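 ME-180 HRE-bla reporter cells; 2,000/well, 0.5% dialyzed FBS; cpd added after 5 h, 17 h 37C/5% CO2; CCF4-AM 2 h RT; FRET 460/530 nm; CellTiter-Glo viability same wells, 30 min.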
# [7] = qHTS for Inflammasome Signaling Inhibitors: IL-1-beta AlphaLISA screen against the NCATS CANVASS Library (AID 1347379)
# Procedure, shortened: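 THP-1 cells pretreated 1 hr with compound (up to 57.5 uM final), then stimulated with LPS (250 ng/mL final) and ATP (1.25 mM final). Secreted IL-1B measured by AlphaLISA after 16 hr; glyburide as positive control.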
# [8] = qHTS assay for small molecule disruptors of mitochondrial membrane potential screened against the NCATS CANVASS Library (AID 1347389)
# Procedure, shortened: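 HepG2, 2,000 cells/well, attached overnight; compound 1 hr, 37C, 5% CO2; Mito-MPS dye 30 min, 37C; fluorescence 535 nm (monomer) and 590 nm (aggregate); decreased 590/535 ratio = depolarization.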
# [9] = qHTS for inhibitors of Wild type Zika virus screened against the NCATS CANVASS Library (AID 1347396)
# Procedure, shortened: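 Vero 766 (African green monkey) cells, 1000 per well, attached overnight, then compounds were added in an 11-point series before wild-type Zika virus infection. After 72 h at 37C, cell viability was read as CellTiter Glo luminescence.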
# [10] = Viability qHTS for inhibitors of the SERCaMP assay screened against the NCATS CANVASS Library (AID 1347400)
# Procedure, shortened: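 SH-SY5Y SERCaMP MJH297 cells, 1000/well; 4 h settle, 37C/5% CO2; pin-transferred cpds; 48 h; CellTiter-Glo lum. Pos ctrl bortezomib 0.0001 - 4.6 uM.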
# [11] = qHTS for inhibitors of Rabies Virus screened against the NCATS CANVASS Library (AID 1347402; calls by dose curve)
# [12] = tested on: NAD(P)H diaphorase (Clostridium kluyveri); test: Diaphorse counterscreen qHTS: Assay Interference Panel against the NCATS CANVASS Library (AID 1347362)
# Procedure, shortened: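 Clostridium kluyveri diaphorase in PBS + 0.01% Tween-20 preincubated 15 min with compounds. Resazurin and NADH then added for 5 min at room temperature in the dark; resorufin fluorescence read (ex 525, em 598).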
# [13] = biological target: Glutathione peroxidase 1 (Homo sapiens) (UniProt P07203); test: Primary qHTS Assay for Inhibitors of Recombinant Selenoprotein Glutathione Peroxidase 1 (GPX1) (AID 1845191)
# Chain of Glutathione peroxidase 1 (Homo sapiens) (P07203 whole entry, looked up): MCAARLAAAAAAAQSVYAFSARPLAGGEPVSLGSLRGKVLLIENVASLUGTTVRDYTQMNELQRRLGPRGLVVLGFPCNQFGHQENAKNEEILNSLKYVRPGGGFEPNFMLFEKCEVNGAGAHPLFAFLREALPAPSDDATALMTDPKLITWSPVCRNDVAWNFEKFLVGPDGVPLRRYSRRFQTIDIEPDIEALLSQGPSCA
# Procedure, shortened: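 GR-coupled assay: compounds preincubated 30 min at room temperature with GPX1, then reaction started with CHP; final 10 nM GPX1, 1 mM GSH, 0.5 mM CHP, 0.5 mM NADPH, 100 nM GR, 0.01% BSA, pH 7.5 Tris buffer. NADPH fluorescence (340/450 nm) read at 0 and 15 min.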
smiles,measurement,setting,value
CO[C@@]12c3c(C)cc(O)c4c(=O)occ(c34)C(=O)[C@@H]1[C@]13COC(=O)c4c(O)cc(C)c(c41)C(=O)[C@H]2[C@@H]3OC(C)=O,Potency,[1],inactive
same,Potency,[2],inactive
same,Potency,[3],inactive
same,Potency,[4],inactive
same,Potency,[5],inactive
same,outcome,[6],inactive
same,Potency,[7],inactive
same,Potency,[8],16.6 µM (active)
same,Potency,[9],inactive
same,Potency,[10],inactive
same,outcome,[11],inactive
C/C=C/[C@@H]1[C@H]2C[C@@H](C)CC[C@@H]2C(C)=C[C@H]1C(=O)c1c(O)c(-c2ccc(O)cc2)c[nH]c1=O,Potency,[12],inactive
same,Potency,[2],20.9 µM (active)
same,Potency,[3],18.7 µM (active)
same,Potency,[4],inactive
same,Potency,[5],23.6 µM (active)
same,outcome,[6],inactive
same,Potency,[7],inactive
same,Potency,[8],14.8 µM (active)
same,Potency,[10],inactive
CN1C(=O)[C@@H](NC(=O)[C@H](CCC(F)(F)F)[C@H](CCC(F)(F)F)C(N)=O)N=C(c2ccccc2)c2ccccc21,Potency,[13],inactive
C/C=C(\C)C(=O)N[C@@H](c1ccccc1)[C@@H](O)C(=O)O[C@H]1C[C@@]2(O)[C@@H](OC(=O)c3ccccc3)[C@@H]3[C@]4(OC(C)=O)CO[C@@H]4C[C@H](O)[C@@]3(C)C(=O)[C@H](OC(C)=O)C(=C1C)C2(C)C,Potency,[13],inactive
COc1cc(C)[nH]c(=O)c1CNC(=O)c1c(C)n([C@H](C)C2CCN(CC(F)(F)F)CC2)c2ccccc12,Potency,[13],inactive
CC1(C)CC[C@]2(NC(=O)C(C)(F)F)CC[C@]3(C)[C@H](C(=O)C=C4[C@@]5(C)C=C(C#N)C(=O)C(C)(C)[C@@H]5CC[C@]43C)[C@@H]2C1,Potency,[13],inactive
COC(=O)[C@@]12Oc3cccc(O)c3C(O)=C1C(=O)C[C@H](C)[C@H]2O,outcome,[11],inactive
CC(C)(NC(=O)O[C@@H]1CN2CCC1CC2)c1csc(-c2ccc(F)cc2)n1,Potency,[13],inactive
CC(C)(O)/C=C\C(=O)[C@](C)(O)[C@H]1[C@H](O)C[C@]2(C)[C@@H]3CC=C4[C@@H](C=C(O)C(=O)C4(C)C)[C@]3(C)C(=O)C[C@@]12C,Potency,[13],inactive
COC12C(COC(N)=O)C3=C(C(=O)C(C)=C(N)C3=O)N1CC1C2N1C (configuration not stated),Potency,[13],inactive
C[C@@]12OC(=O)[C@]1([C@@H](O)[C@@H]1C=CCCC1)NC(=O)[C@@H]2CCCl,Potency,[13],inactive
CO/C1=C/C(C)=C\[C@@H](C)[C@@H](O)[C@@H](C)C/C(C)=C\C=C/[C@H](OC)[C@@H]([C@@H](C)[C@@H](O)[C@H](C)[C@@]2(O)C[C@@H](O)[C@H](C)[C@@H](C(C)C)O2)OC1=O,Potency,[13],inactive
Cc1c(N)nc([C@H](CC(N)=O)NC[C@@H](N)C(N)=O)nc1C(=O)N[C@H](C(=O)N[C@@H](C)[C@H](O)[C@@H](C)C(=O)N[C@@H](C(=O)NCCc1nc(-c2nc(C(=O)NCCC[S+](C)C)cs2)cs1)[C@@H](C)O)C(O[C@H]1O[C@H](CO)[C@H](O)[C@@H](O)[C@H]1O[C@H]1O[C@H](CO)[C@@H](O)[C@H](OC(N)=O)[C@@H]1O)c1cnc[nH]1 (some centres not stated),Potency,[13],inactive
C[C@@H]1CC[C@@]2(OC1)O[C@H]1C[C@H]3[C@@H]4CC=C5C[C@@H](O[C@@H]6O[C@H](CO)[C@@H](O[C@@H]7O[C@@H](C)[C@H](O)[C@@H](O)[C@H]7O)[C@H](O)[C@H]6O[C@@H]6O[C@@H](C)[C@H](O)[C@@H](O)[C@H]6O)CC[C@]5(C)[C@H]4CC[C@]3(C)[C@H]1[C@@H]2C,Potency,[13],inactive
COC(=O)[C@@]12OC[C@]34[C@H]([C@@H](O)[C@@H]1O)[C@@]1(C)CC(=O)C(O)=C(C)[C@@H]1C[C@H]3OC(=O)[C@H](OC(=O)/C=C(\C)C(C)C)[C@@H]24,Potency,[13],inactive
Cn1c(/C=C/CO)c(CO)c2c1C(=O)C=C(N1CC1)C2=O,Potency,[13],inactive
CC(=O)O[C@@]12CO[C@@H]1C[C@H](O)[C@@]1(C)C(=O)[C@H](O)C3=C(C)[C@@H](O)C[C@@](O)([C@@H](OC(=O)c4ccccc4)[C@H]21)C3(C)C,Potency,[13],inactive
OCc1ccc2ocnc2c1,outcome,[11],inactive
C[C@@]1(CCC(=O)Nc2c(O)ccc(C(=O)O)c2O)C(=O)C=C[C@]23C[C@H]4C[C@H](O[C@@]4(C)C2)C31 (some centres not stated),outcome,[11],inactive
COc1cc2cc(c1Cl)N(C)C(=O)C[C@H](OC(=O)C(C)C)[C@]1(C)O[C@@H]1[C@H](C)[C@@H]1C[C@@](O)(NC(=O)O1)[C@H](OC)/C=C/C=C(\C)C2,Potency,[13],inactive
CC(N[C@H]1C[C@@H]1c1ccccc1)c1ccc2c(c1)OCCO2 (some centres not stated),Potency,[13],inactive
COc1ccc([C@@H]2c3cc(OC)c(OC)cc3C(=O)C(C)C2C)cc1OC (some centres not stated),outcome,[11],inactive
O=C(CBr)N1CC([N+](=O)[O-])([N+](=O)[O-])C1,Potency,[13],inactive
COC(=O)c1cccc2oc(-c3cccc4oc(-c5c(C)cccc5O)nc34)nc12,outcome,[11],inactive
O=C(O)CNC(=O)C1C(=O)N(C2CCCCC2)C(=O)N(C2CCCCC2)C1=O,Potency,[13],inactive
CC(C)[C@]12O[C@H]1[C@@H]1O[C@@]13[C@@]1(C)CCC4=C(COC4=O)[C@@H]1C[C@@H]1O[C@@]13C2=O,Potency,[13],inactive
COC(=O)[C@]12CCC(C)(C)C[C@H]1[C@H]1C(=O)C=C3[C@@]4(C)C=C(C#N)C(=O)C(C)(C)[C@@H]4CC[C@@]3(C)[C@]1(C)CC2,Potency,[13],inactive
C[C@]12COC(=O)C[C@@H]1CC[C@@H]1[C@@H]2CC[C@@]2(C)[C@H]1CC[C@]2(C)O,Potency,[13],inactive
COC[C@H]1OC(=O)c2coc3c2[C@@]1(C)C1=C(C3=O)[C@@H]2CC[C@H](O)[C@@]2(C)C[C@H]1OC(C)=O,Potency,[13],inactive
O=C1CC(c2ccc(O)cc2)Oc2cc(O)cc(O)c21 (configuration not stated),outcome,[11],inactive
CCCCCCC(C)(C)c1cc(O)c2c(c1)OC(C)(C)C1CC=C(CO)C[C@H]21 (some centres not stated),Potency,[13],inactive
CO[C@H]1CCC(O[C@H]2C[C@H]([C@]3(C)CC[C@]4(C[C@H](O)[C@@H](C)[C@@H]([C@@H](C)/C=C(\C)C(=O)[C@H](C)C[C@H](C)C(=O)O)O4)O3)O[C@]3(O[C@@H]([C@H]4O[C@@](O)(CO)[C@H](C)C[C@@H]4C)C[C@@H]3C)[C@@H]2C)O[C@@H]1C (some centres not stated),Potency,[13],inactive
C=C1C[C@@]23C=CC(=O)[C@@](C)(CCC(=O)Nc4c(O)ccc(C(=O)O)c4O)C2C[C@@H]1C(O)C3 (some centres not stated),outcome,[11],inactive
Cn1c(COP(=O)(NCCBr)NCCBr)cnc1[N+](=O)[O-],Potency,[13],inactive
N#CC(O[C@@H]1O[C@H](CO[C@@H]2O[C@H](CO)[C@@H](O)[C@H](O)[C@H]2O)[C@@H](O)[C@H](O)[C@H]1O)c1ccccc1 (some centres not stated),Potency,[13],inactive
C[C@@H](C1CC[C@@]2(O)C3=CC(=O)[C@@H]4C[C@@H](O)[C@@H](O)C[C@]4(C)[C@H]3CC[C@]12C)[C@H](O)CCC(C)(C)O (some centres not stated),Potency,[13],inactive
Cc1[nH]ncc1-c1cc2nc([C@@H]3CC4CCN3CC4)[nH]c(=O)c2s1,Potency,[13],inactive
C[C@]12CCC[C@](C)(C(=O)O)[C@@H]1CC[C@@]1(C)c3cocc3CC[C@H]21,outcome,[11],inactive
C=C(C)[C@@H]1CCC(C)=C[C@H]1c1c(O)cc(CCCCC)cc1O,Potency,[13],inactive

# — PubChem BioAssay (NCATS)
